Measured values reported in PubChem BioAssay (NCI).
Compounds without any hit were thinned out: in the full panel of roughly 79,000, 15% have a hit. The source made the active and inactive calls. Rule as the data show it: active = growth inhibition above about 70%; inactive = the rest.

Experiments:
[1] = NCI Yeast Anticancer Drug Screen. Data for the wt2 strain (AID 169);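 also: 0% = growth of vehicle-treated yeast cultures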; conditions: S. cerevisiae wt2 strain growth inhibition, stronger effect = higher value
Method in brief: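 Values express reduction in yeast growth under compound treatment, referenced to vehicle-treated cells.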

[2] = NCI Yeast Anticancer Drug Screen. Data for the sgs1 strain (AID 173);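 also: 0% = growth of vehicle-only control cultures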; conditions: S. cerevisiae sgs1 mutant, stronger effect = higher value
Method in brief: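 Treat defined-mutant yeast with compound; measure growth; calculate inhibition relative to vehicle-treated cells.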

[3] = NCI Yeast Anticancer Drug Screen. Data for the mlh1 rad18 strain (AID 175); conditions: S. cerevisiae mlh1 rad18 strain growth inhibition, stronger effect = higher value
Method in brief: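 Test agents were incubated with a yeast strain of defined genotype (DNA damage repair defect). Inhibition of growth was derived by comparison with vehicle-exposed cultures.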

[4] = NCI Yeast Anticancer Drug Screen. Data for the rad18 strain (AID 177); conditions: S. cerevisiae rad18 mutant growth inhibition, stronger effect = higher value
Method in brief: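 A genetically defined yeast mutant impaired in DNA damage repair was treated with test compounds, then its growth was measured against cultures receiving vehicle alone.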

[5] = NCI Yeast Anticancer Drug Screen. Data for the rad52 strain (AID 147);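 also: 0% = growth of vehicle-treated control cultures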; conditions: S. cerevisiae rad52 mutant growth inhibition, stronger effect = higher value
Method in brief: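 Screen used a yeast mutant impaired in DNA repair. After compound exposure, growth was measured. Values reflect inhibition compared with vehicle-treated cells.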

[6] = NCI Yeast Anticancer Drug Screen. Data for the wt1 strain (AID 149);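 also: 0% = growth of vehicle-treated wt1 cultures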; conditions: S. cerevisiae wt1 strain (SPY 50644) growth inhibition, stronger effect = higher value
Method in brief: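 Yeast wt1 strain exposed to compounds; growth inhibition measured relative to vehicle-treated controls.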

[7] = NCI Yeast Anticancer Drug Screen. Data for the rad50EPP+ strain (AID 151);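 also: 0% = growth of vehicle-treated control cultures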; conditions: S. cerevisiae rad50 mutant strain, stronger effect = higher value
Method in brief: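 Exposing the rad50EPP+ strain to each compound, growth was compared with vehicle-only cultures to give inhibition.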

[8] = NCI Yeast Anticancer Drug Screen. Data for the mgt1 strain (AID 153); conditions: S. cerevisiae mgt1 mutant growth inhibition, stronger effect = higher value
Method in brief: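 Genetically defined yeast (mgt1) treated with compound; inhibition of growth expressed against vehicle-treated controls.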

[9] = NCI Yeast Anticancer Drug Screen. Data for the rad50 strain (AID 155);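 also: 0% = growth of vehicle-only cultures of the same strain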; conditions: S. cerevisiae rad50 strain growth inhibition, stronger effect = higher value
Method in brief: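 Yeast carrying a defined DNA repair defect were exposed to test compounds, and growth was compared with vehicle-treated controls to give percent inhibition.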

[10] = NCI Yeast Anticancer Drug Screen. Data for the mec2-1 strain (AID 157); conditions: S. cerevisiae mec2-1 strain, stronger effect = higher value
Method in brief: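 Readout is yeast growth inhibition, normalised to vehicle-treated controls, in the mec2-1 strain exposed to compound.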

[11] = NCI Yeast Anticancer Drug Screen. Data for the rad14 strain (AID 159);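 also: 0% = growth of vehicle-treated control cultures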; conditions: S. cerevisiae rad14 strain growth inhibition, stronger effect = higher value
Method in brief: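 Yeast cells carrying a defined DNA-repair defect were exposed to compounds, and growth inhibition was calculated relative to vehicle-treated control cultures.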

[12] = NCI Yeast Anticancer Drug Screen. Data for the sgs1 mgt1 strain (AID 161);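 also: 0% = growth of cultures given vehicle only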; conditions: S. cerevisiae sgs1 mgt1 strain, stronger effect = higher value
Method in brief: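 Percent growth inhibition was derived by comparing compound-exposed mutant yeast with vehicle-exposed cultures. The strain carries alterations in DNA damage repair.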

[13] = NCI Yeast Anticancer Drug Screen. Data for the cln2 rad14 strain (AID 165);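 also: 0% = growth equal to vehicle treated cultures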; conditions: S. cerevisiae cln2 rad14 strain, stronger effect = higher value
Method in brief: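 Relative to vehicle controls, growth inhibition of compound-treated cln2 rad14 yeast was recorded.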

[14] = NCI Yeast Anticancer Drug Screen. Data for the bub3 strain (AID 167); conditions: S. cerevisiae bub3 mutant strain, stronger effect = higher value
Method in brief: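 Compounds were applied to a genetically altered yeast strain carrying a cell-cycle control defect. Growth inhibition was scored against vehicle-treated controls.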

[15] = NCI Yeast Anticancer Drug Screen. Data for the mlh1 strain (AID 171);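 also: 0% = growth of vehicle-treated control cultures of the same strain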; conditions: S. cerevisiae mlh1 strain growth inhibition, stronger effect = higher value
Method in brief: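 Steps: expose the defined-mutant yeast strain to compound; expose a parallel culture to vehicle; measure growth; express compound effect as inhibition relative to the vehicle culture.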

[16] = at 5.0 µM (retest, dose inferred, filed as 0.5)
[17] = at 50.0 µM (retest, dose inferred, filed as 5.0)

Measured: growth inhibition

CCOC(=O)C1=C(C(=O)OCC)C2(c3ccccc3)N(O1)c1ccccc1C2(C)C (stereo unspecified)
inactive: [1]; at 1.2 µM -2% | [1]; at 3.7 µM -3% | [1]; at 11.0 µM -2% | [1]; at 33.0 µM 0% | [2]; at 1.2 µM -5% | [2]; at 3.7 µM -5% | [2]; at 11.0 µM -6% | [2]; at 33.0 µM -2% | [3]; [16] 32% | [3]; [17] 32% | [3]; at 50.0 µM 15.4% | [4]; at 1.2 µM -4% | [4]; at 3.7 µM -11% | [4]; at 11.0 µM -12% | [4]; at 33.0 µM -4% | [4]; at 100.0 µM 68%
active: [1]; at 100.0 µM 75% | [2]; at 100.0 µM 81%

C/C(=N\NC(N)=O)C(CN1CCOCC1)C(c1ccccc1)c1c(O)c2ccccc2oc1=O (stereo unspecified)
active: [9]; [16] 89% | [9]; [17] 89% | [9]; at 50.0 µM 70.2% | [12]; [16] 89% | [12]; [17] 89% | [12]; at 50.0 µM 78.2%
inactive: [5]; at 1.2 µM 1% | [5]; at 3.7 µM 2% | [5]; at 11.0 µM 0% | [5]; at 33.0 µM 1% | [5]; at 100.0 µM -1% | [6]; at 1.2 µM 6% | [6]; at 3.7 µM 1% | [6]; at 11.0 µM 1% | [6]; at 33.0 µM 0% | [6]; at 100.0 µM -1% | [7]; at 1.2 µM -2% | [7]; at 3.7 µM 4% | [7]; at 11.0 µM 1% | [7]; at 33.0 µM -1% | [7]; at 100.0 µM -10% | [8]; at 1.2 µM -2% | [8]; at 3.7 µM 2% | [8]; at 11.0 µM -3% | [8]; at 33.0 µM 0% | [8]; at 100.0 µM -24% | [9]; at 1.2 µM -1% | [9]; at 3.7 µM 6% | [9]; at 11.0 µM 9% | [9]; at 33.0 µM 5% | [9]; at 100.0 µM -6% | [10]; at 1.2 µM 4% | [10]; at 3.7 µM 6% | [10]; [16] 13% | [10]; at 11.0 µM 6% | [10]; at 33.0 µM 7% | [10]; [17] 13% | [10]; at 50.0 µM 53.6% | [10]; at 100.0 µM 4% | [11]; at 1.2 µM 7% | [11]; at 3.7 µM 8% | [11]; at 11.0 µM 2% | [11]; at 33.0 µM 2% | [11]; at 100.0 µM 3% | [13]; [16] -7% | [13]; [17] -7% | [13]; at 50.0 µM 59.9% | [14]; at 1.2 µM 4% | [14]; at 3.7 µM 1% | [14]; [16] -7% | [14]; at 11.0 µM 2% | [14]; at 33.0 µM 5% | [14]; [17] -7% | [14]; at 50.0 µM 68% | [14]; at 100.0 µM 1% | [1]; at 1.2 µM 2% | [1]; at 3.7 µM 0% | [1]; at 11.0 µM 0% | [1]; at 33.0 µM -2% | [1]; at 100.0 µM -4% | [15]; at 1.2 µM -2% | [15]; at 3.7 µM 1% | [15]; at 11.0 µM 0% | [15]; at 33.0 µM -3% | [15]; at 100.0 µM 1% | [2]; at 1.2 µM -2% | [2]; at 3.7 µM 3% | [2]; at 11.0 µM 1% | [2]; at 33.0 µM -1% | [2]; at 100.0 µM -5% | [3]; [16] 40% | [3]; [17] 40% | [3]; at 50.0 µM 63.2% | [4]; at 1.2 µM 2% | [4]; at 3.7 µM 0% | [4]; at 11.0 µM 6% | [4]; at 33.0 µM 1% | [4]; at 100.0 µM -7%
